Our source for the outcome and AC50 values is PubChem BioAssay (EPA / NIEHS).

The AC50 is the concentration giving half of the maximal activity seen.

In assay [1] the target is Transcription factor E2F1 (Homo sapiens) (UniProt Q01094). The experiment in a line: ATG_E2F_CIS: Attagene CIS-FACTORIAL HepG2 Assay for human E2F Transcription Factor 1 (AID 2282935). Conditions: HepG2 Attagene cis-reporter, E2F reporter RNA transcripts; actives raise or lower the signal. An outline of the steps:
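In this cis-factorial format, endogenous factor activity drives transfected reporters in HepG2; transcripts collected at 24 h are quantified by fluorescence after RT-PCR and capillary separation.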

The nature of assay [2]: ATG_E_Box_CIS: Attagene CIS-FACTORIAL HepG2 Assay for human Enhancer Box (E-box) (AID 2282936). Conditions: HepG2 E-box cis-reporter transcription, actives raise or lower the signal. An outline of the steps: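 Measured 24 h post-dosing in HepG2 cells transfected with multiple cis-regulated reporter units, signal being reporter mRNA induction detected by fluorescent RT-PCR with capillary electrophoresis; gain or loss fitted against DMSO.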

Assay [3] in a line: ATG_M_61_CIS: Attagene CIS-FACTORIAL HepG2 Assay for M61 Transcription Factor (Internal Marker) (AID 2282937). Conditions: HepG2 Attagene CIS-FACTORIAL M61 internal marker reporter; actives raise or lower the signal. An outline of the steps: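 Fluorescence from labelled cDNA fragments, separated by capillary electrophoresis, quantifies reporter induction. HepG2 cells bearing transiently transfected cis-promoter MRTUs were incubated with test chemical for 24 h; DMSO defined baseline for gain/loss fitting.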

The nature of assay [4]: ATG_EGR_CIS: Attagene CIS-FACTORIAL HepG2 Assay for human Early Growth Response 1 (EGR1) (AID 2282938). Conditions: HepG2 Attagene CIS-FACTORIAL EGR reporter mRNA; actives raise or lower the signal. Put shortly: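 Cell-based multiplex transcription assay: HepG2 carrying transfected cis-element reporter units, 24 h chemical treatment. Fluorescence from capillary electrophoresis of RT-PCR products gives mRNA levels; fitting is bidirectional relative to DMSO.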

Assay [5] is described as follows: ATG_M_19_CIS: Attagene CIS-FACTORIAL HepG2 Assay for M19 Transcription Factor (Internal Marker) (AID 2282939). Conditions: HepG2 Attagene CIS-FACTORIAL M19 internal marker reporter; actives raise or lower the signal. An outline of the steps: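 Readout: fluorescent reporter-transcript fragments by capillary electrophoresis after RT-PCR. Human HepG2 liver cells carried transfected MRTU constructs reporting endogenous transcription-factor activity; exposure 24 h. Gain or loss of signal fitted relative to DMSO.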

The nature of assay [6]: ATG_ERE_CIS: Attagene CIS-FACTORIAL HepG2 Assay for Estrogen Response Element (ERE) (AID 2282940). Conditions: HepG2 ERE cis-reporter, Attagene RNA transcript; actives raise or lower the signal. Put shortly: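 Readout: reporter mRNA induction by RT-PCR, FAM-labelled primer extension, HpaI digestion and capillary electrophoresis, 24 h after dosing transfected HepG2 cells. Endogenous transcription factors act on cis-element-regulated reporters. Gain or loss fitted against DMSO.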

Assay [7] can be described thus: ATG_Ets_CIS: Attagene CIS-FACTORIAL HepG2 Assay for human Erythroblast Transformation Specific (ETS) (AID 2282941). Conditions: HepG2 ETS cis-reporter transcription, actives raise or lower the signal. An outline of the steps: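 Cis-regulated reporter mRNA induction in HepG2 (transient transfection), 24 h exposure, RT-PCR plus capillary electrophoresis detection; DMSO serves as negative control and baseline.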

For assay [8], the target named is Hepatocyte nuclear factor 3-beta (Homo sapiens) (UniProt Q9Y261). The experiment in a line: ATG_FoxA2_CIS: Attagene CIS-FACTORIAL HepG2 Assay for human Forkhead box A2 (FOXA2) (AID 2282942). Conditions: HepG2 cis-reporter transcription factor activity, 24 h; actives raise or lower the signal. Put shortly: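 In transiently transfected human HepG2 cells, promoter-driven reporter mRNA levels after 24 h chemical exposure are determined via RT-PCR with capillary electrophoresis. DMSO serves as baseline for bidirectional fitting.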

A short description of assay [9]: ATG_FoxO_CIS: Attagene CIS-FACTORIAL HepG2 Assay for human Forkhead box O (FoxO) (AID 2282943). Conditions: HepG2 Attagene cis-reporter, FoxO element, mRNA; actives raise or lower the signal. Put shortly:
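24 h chemical exposure, HepG2 with transient cis-MRTU transfection. RNA extraction, oligo(dT) RT, reporter-specific PCR, primer-extension labelling, HpaI digestion, CE fragment analysis; bidirectional fit, DMSO baseline.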

A short description of assay [10]: ATG_GATA_CIS: Attagene CIS-FACTORIAL HepG2 Assay for human GATA Binding Protein (AID 2282944). Conditions: HepG2 GATA cis-element reporter, Attagene multiplex mRNA; actives raise or lower the signal. Put shortly:
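Read-out: fluorescent reporter mRNA fragments resolved by capillary electrophoresis after RT-PCR. Human liver HepG2 cells carried transiently transfected cis-regulated reporter constructs; chemicals incubated 24 h; gain or loss of signal fitted relative to DMSO.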

Values joined by “and” are separate entries in the source; they are usually repeats but may differ in a detail not shown here. Equal entries are not always repeated. Some structures have more than one record in an assay (separate samples or runs), and their calls can disagree. Active and inactive are the calls of the source. How the source made its calls: active means hit-call score of the fitted dose curve at least 0.9, where 1 is the maximum; inactive means score below 0.9.

Chain of Transcription factor E2F1 (Homo sapiens) (Q01094 whole entry, looked up): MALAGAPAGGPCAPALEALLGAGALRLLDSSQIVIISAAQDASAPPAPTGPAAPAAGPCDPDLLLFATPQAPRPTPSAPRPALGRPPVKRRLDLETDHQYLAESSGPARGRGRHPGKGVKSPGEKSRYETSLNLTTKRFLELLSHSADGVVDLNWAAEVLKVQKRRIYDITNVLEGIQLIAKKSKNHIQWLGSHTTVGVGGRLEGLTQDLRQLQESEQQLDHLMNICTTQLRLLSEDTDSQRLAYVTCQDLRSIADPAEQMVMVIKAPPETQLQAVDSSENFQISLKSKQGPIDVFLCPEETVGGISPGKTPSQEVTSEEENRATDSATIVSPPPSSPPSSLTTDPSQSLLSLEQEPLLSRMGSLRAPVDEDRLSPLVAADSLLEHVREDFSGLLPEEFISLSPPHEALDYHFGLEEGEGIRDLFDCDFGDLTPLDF
Chain of Hepatocyte nuclear factor 3-beta (Homo sapiens) (Q9Y261 whole entry, looked up): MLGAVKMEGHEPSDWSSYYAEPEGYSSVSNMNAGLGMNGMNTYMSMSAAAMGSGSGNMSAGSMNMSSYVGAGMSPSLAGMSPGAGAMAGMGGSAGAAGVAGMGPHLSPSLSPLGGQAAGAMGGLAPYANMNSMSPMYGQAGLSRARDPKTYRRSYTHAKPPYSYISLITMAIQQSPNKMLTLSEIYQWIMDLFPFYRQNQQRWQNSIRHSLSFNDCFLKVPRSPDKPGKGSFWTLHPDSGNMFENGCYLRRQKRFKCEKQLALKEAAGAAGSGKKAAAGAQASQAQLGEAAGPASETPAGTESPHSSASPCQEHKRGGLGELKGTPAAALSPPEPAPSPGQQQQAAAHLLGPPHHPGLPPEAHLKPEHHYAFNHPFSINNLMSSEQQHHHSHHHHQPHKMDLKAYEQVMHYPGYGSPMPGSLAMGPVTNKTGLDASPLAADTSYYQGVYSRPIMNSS

Regarding `O=C(O)C(F)(OC(F)(F)C(F)(OC(F)(F)C(F)(F)C(F)(F)F)C(F)(F)F)C(F)(F)F` (configuration not stated), the result in assay [1], in [2], in assay [3], in assay [4], in [5] and in assay [6] was inactive. The outcome in assay [7], in [8], in assay [9] and in [10] was inactive.

`COC(OC(C)=O)c1ccccc1` (configuration not stated): the result in [1], in assay [2], in assay [3], in [4], in assay [5] and in assay [6] was inactive. In addition, the molecule was classed as inactive in assay [7], in [8], in [9] and in assay [10].

Take `CC(C)(C)c1ccc(OC2CCCCC2O)cc1` (configuration not stated): the call in assay [1], in assay [2], in [3], in assay [4], in assay [5] and in [6] was inactive. The molecule was called inactive in [7], in assay [9] and in assay [10].

Take `COC(=O)C1CCC(C(=O)OC)CC1` (configuration not stated): the molecule was called inactive in assay [1], in [2], in assay [3], in [5], in assay [6] and in assay [7]. Further, the result in assay [9] and in assay [10] was inactive. Moreover, the AC50 in assay [6] was 20.5 µM (active).

For `CNC(=S)NC`, the molecule was classed as inactive in [1], in [2], in assay [3], in assay [4], in assay [5] and in assay [6]. In addition, the result in assay [7], in assay [8] and in assay [10] was inactive.

`Nc1ccc(S(=O)(=O)Nc2nccs2)cc1`: the call in assay [1], in assay [2], in assay [3], in assay [4], in [5] and in assay [6] was inactive. Moreover, the outcome in [7], in assay [9] and in assay [10] was inactive.

Consider `CCCCCCCOC(=O)c1ccccc1C(=O)OCCCCCCC`, for which the molecule was called inactive in assay [1], in assay [2], in assay [3], in assay [5], in [6] and in assay [7]. Besides, the molecule was called inactive in assay [8], in assay [9] and in [10].

`COC(=O)CCC(F)(F)C(F)(F)C(F)(F)C(F)(F)F`: the molecule was classed as inactive in assay [1], in assay [2], in assay [3], in [5], in [7] and in assay [8]. Moreover, the call in assay [9] and in [10] was inactive. The AC50 in assay [6] is 6.98 µM (active).

Take `CC(Cc1ccc(O)c(O)c1)C(C)Cc1ccc(O)c(O)c1` (configuration not stated): the AC50 in [1] is 33.4 µM (active); in assay [4], 20.5 µM (active); in assay [6] it was 8.81 µM (active). The outcome in assay [2], in assay [3], in [5], in assay [7], in assay [8] and in [9] was inactive. In addition, in [10], the molecule was called inactive.

Turning to `O=C(O)C(F)(F)C(F)(F)OC(F)(F)F`, the result in [1], in assay [2], in assay [3], in assay [4], in assay [5] and in [6] was inactive. For the same molecule, the result in assay [7], in assay [9] and in [10] was inactive.

Consider `OCCCC(F)(F)C(F)(F)C(F)(F)F`, for which the result in assay [1], in assay [2], in assay [3], in assay [5], in [6] and in assay [7] was inactive. Besides, the result in assay [8], in assay [9] and in assay [10] was inactive.

Turning to `FC(F)(F)C(F)(F)C(F)(F)C(F)(F)C(F)(F)CCI`, the molecule was called inactive in assay [1], in assay [2], in [3], in assay [4], in [5] and in [7]. The call in [8] and in assay [10] was inactive. Moreover, the AC50 in assay [6] is 51.2 µM (active).

Consider `O=C(O)C(F)(F)C(F)(F)F`, for which the molecule was called inactive in [1], in assay [2], in assay [3], in assay [4], in assay [5] and in assay [6]. In addition, the outcome in assay [7], in assay [8] and in assay [10] was inactive.

As to `CS(C)(=O)=O`, the outcome in assay [1], in [2], in assay [3], in assay [5], in assay [6] and in [7] was inactive. Moreover, the call in assay [8] and in assay [10] was inactive.

As for `Cc1ccc(S(=O)(=O)NCl)cc1`, the result in assay [1], in assay [2], in assay [3], in assay [4], in assay [5] and in [6] was inactive. Also, the outcome in assay [7], in [8], in assay [9] and in assay [10] was inactive.

Regarding `Cc1cc(C)cc(O)c1`, the call in [1], in [2], in assay [3], in [5], in assay [6] and in assay [7] was inactive. Further, the call in assay [8] and in [10] was inactive.

As to `O=S(=O)(OCCOC(F)(F)F)C(F)(F)F`, the molecule was classed as inactive in [1], in assay [2], in assay [3], in assay [5], in assay [6] and in [7]. For the same molecule, the result in assay [8] and in [10] was inactive.

Consider `FC(F)(F)C(F)(F)C(F)(F)C(F)(F)C(F)(F)C(F)(F)C(F)(F)C(F)(F)F`, for which the result in [1], in [2], in assay [3], in [4], in assay [5] and in [6] was inactive. The call in assay [7] and in assay [10] was inactive.

Turning to `O=C(C=Cc1ccccc1)OCC=Cc1ccccc1`, the molecule was classed as inactive in assay [1], in assay [2], in assay [3], in assay [4], in assay [5] and in assay [6]. The result in [7], in assay [8] and in [10] was inactive.

Regarding `FC1CC(F)(F)C(F)(F)C1(F)F` (configuration not stated), the call in [1], in [2], in assay [3], in [5], in assay [6] and in [7] was inactive. Also, the molecule was classed as inactive in assay [9] and in [10].

For `C(=C(c1ccccc1)c1ccccc1)c1ccccc1`, the molecule was called inactive in [1], in [2], in assay [3], in [5], in assay [7] and in [9]. The molecule was called inactive in assay [10]. In [6], the AC50 was 0.0294 µM (active).

Regarding `O=S(=O)(O)C(F)(F)C(F)(F)C(F)(F)C(F)(F)C(F)(F)C(F)(F)C(F)(F)F`, the call in [1], in assay [2], in [3], in assay [4], in assay [5] and in [7] was inactive. Besides, the outcome in [8], in assay [9] and in [10] was inactive. Moreover, in assay [6], the AC50 was 48.4 µM (active) and 69.9 µM (active).

As for `OC[C@@H](O)[C@@H](O)[C@H](O)[C@@H](O)CO`, the outcome in [1], in assay [2], in assay [3], in assay [4], in assay [5] and in [6] was inactive. Also, the result in assay [7], in assay [8] and in [10] was inactive. Besides, in assay [6], the AC50 was 30.6 µM (active).
